SMILES strings stand for the structures. Active and inactive are the calls of the source.

A short description of test [1]: binders of probe aFSTL3 on microarray, primary screen, stem cell growth factor project, biochemical, small-molecule microarray, fluorescence 635/667 (AID 1064).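 Further: measures binding of the biotinylated anti-FSTL3 antibody to printed compounds.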 The note with it: higher = more signal.
Test [2] is described as follows: binders from COS7 lysate, DM2A8 probe, primary screen, torsin A project, cell lysate, small-molecule microarray, fluorescence 635/667 (AID 1065). The note with it: higher = more signal, COS7 lysate expressing mutant human TOR1A.
A short description of test [3]: binders of probe aFGF2 on microarray, primary screen, stem cell growth factor project, biochemical, small-molecule microarray, fluorescence 635/667 (AID 1067).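 Further: measures binding of biotinylated aFGF2 protein to printed compounds on slides; z-score merges feature fluorescence and signal-to-noise across triplicate slides.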 The note with it: higher = more signal.
Test [4] is described as follows: binders of probe aFGF10 on microarray, primary screen, stem cell growth factor project, biochemical, small-molecule microarray, fluorescence 635/667 (AID 1071).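 Further: score merges 667 nm spot intensity and signal to noise from triplicate slides.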 The note with it: higher = more signal.
In test [5] the target is Neurogenic locus notch homolog protein 2 (Homo sapiens) (UniProt Q04721). In words: Notch2 binders on small-molecule microarrays, primary screen, biochemical, small-molecule microarray, 635 nm fluorescence, stem cell growth factors (AID 1073). The note with it: Notch2 binding, higher = more signal.
Test [6] addresses Pro-neuregulin-1, membrane-bound isoform (Homo sapiens) (UniProt Q02297). Briefly: NRG1 binders on small-molecule microarrays, primary screen, psychiatric disease protein project, biochemical, small-molecule microarray, fluorescence 635/667 (AID 1075).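 Further: score combines 667 nm spot fluorescence with signal to noise.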 The note with it: NRG1 binding, 635 nm fluorescence, higher = more signal.
In test [7] the test system is Neuregulin-1 EGF-like domain. In words: binders of neuregulin-1 EGF-like domain, primary screen, biochemical, small-molecule microarray, 635 nm fluorescence (AID 1081).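 Further: binding of the protein to compounds printed on small-molecule microarray slides.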 The note with it: small-molecule microarray binding, higher = more signal.
The nature of test [8]: FRG1 promoter luciferase signal modulators, primary screen, FRG1 inhibition for FSHD, cell-based, C2C12 myotubes, firefly/Renilla luciferase, luminescence (AID 1084). The note with it: higher = more signal, called active from +8 up or from −8 down.
Test [9] can be described thus: binders of probe aFST on microarray, primary screen, stem cell growth factor project, biochemical, small-molecule microarray, fluorescence 635/667 (AID 1086).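 Further: score merges 667 nm fluorescence with signal-to-noise of each printed compound spot.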 The note with it: higher = more signal.
Test [10] can be described thus: binders of probe aHhip on microarray, primary screen, stem cell growth factor project, biochemical, small-molecule microarray, fluorescence 635/667 (AID 1087).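 Further: score merges spot fluorescence at 667nm with spot signal to noise ratio.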 The note with it: higher = more signal.

Sequence of Neurogenic locus notch homolog protein 2 (Homo sapiens) (Q04721 whole entry, looked up, canonical isoform): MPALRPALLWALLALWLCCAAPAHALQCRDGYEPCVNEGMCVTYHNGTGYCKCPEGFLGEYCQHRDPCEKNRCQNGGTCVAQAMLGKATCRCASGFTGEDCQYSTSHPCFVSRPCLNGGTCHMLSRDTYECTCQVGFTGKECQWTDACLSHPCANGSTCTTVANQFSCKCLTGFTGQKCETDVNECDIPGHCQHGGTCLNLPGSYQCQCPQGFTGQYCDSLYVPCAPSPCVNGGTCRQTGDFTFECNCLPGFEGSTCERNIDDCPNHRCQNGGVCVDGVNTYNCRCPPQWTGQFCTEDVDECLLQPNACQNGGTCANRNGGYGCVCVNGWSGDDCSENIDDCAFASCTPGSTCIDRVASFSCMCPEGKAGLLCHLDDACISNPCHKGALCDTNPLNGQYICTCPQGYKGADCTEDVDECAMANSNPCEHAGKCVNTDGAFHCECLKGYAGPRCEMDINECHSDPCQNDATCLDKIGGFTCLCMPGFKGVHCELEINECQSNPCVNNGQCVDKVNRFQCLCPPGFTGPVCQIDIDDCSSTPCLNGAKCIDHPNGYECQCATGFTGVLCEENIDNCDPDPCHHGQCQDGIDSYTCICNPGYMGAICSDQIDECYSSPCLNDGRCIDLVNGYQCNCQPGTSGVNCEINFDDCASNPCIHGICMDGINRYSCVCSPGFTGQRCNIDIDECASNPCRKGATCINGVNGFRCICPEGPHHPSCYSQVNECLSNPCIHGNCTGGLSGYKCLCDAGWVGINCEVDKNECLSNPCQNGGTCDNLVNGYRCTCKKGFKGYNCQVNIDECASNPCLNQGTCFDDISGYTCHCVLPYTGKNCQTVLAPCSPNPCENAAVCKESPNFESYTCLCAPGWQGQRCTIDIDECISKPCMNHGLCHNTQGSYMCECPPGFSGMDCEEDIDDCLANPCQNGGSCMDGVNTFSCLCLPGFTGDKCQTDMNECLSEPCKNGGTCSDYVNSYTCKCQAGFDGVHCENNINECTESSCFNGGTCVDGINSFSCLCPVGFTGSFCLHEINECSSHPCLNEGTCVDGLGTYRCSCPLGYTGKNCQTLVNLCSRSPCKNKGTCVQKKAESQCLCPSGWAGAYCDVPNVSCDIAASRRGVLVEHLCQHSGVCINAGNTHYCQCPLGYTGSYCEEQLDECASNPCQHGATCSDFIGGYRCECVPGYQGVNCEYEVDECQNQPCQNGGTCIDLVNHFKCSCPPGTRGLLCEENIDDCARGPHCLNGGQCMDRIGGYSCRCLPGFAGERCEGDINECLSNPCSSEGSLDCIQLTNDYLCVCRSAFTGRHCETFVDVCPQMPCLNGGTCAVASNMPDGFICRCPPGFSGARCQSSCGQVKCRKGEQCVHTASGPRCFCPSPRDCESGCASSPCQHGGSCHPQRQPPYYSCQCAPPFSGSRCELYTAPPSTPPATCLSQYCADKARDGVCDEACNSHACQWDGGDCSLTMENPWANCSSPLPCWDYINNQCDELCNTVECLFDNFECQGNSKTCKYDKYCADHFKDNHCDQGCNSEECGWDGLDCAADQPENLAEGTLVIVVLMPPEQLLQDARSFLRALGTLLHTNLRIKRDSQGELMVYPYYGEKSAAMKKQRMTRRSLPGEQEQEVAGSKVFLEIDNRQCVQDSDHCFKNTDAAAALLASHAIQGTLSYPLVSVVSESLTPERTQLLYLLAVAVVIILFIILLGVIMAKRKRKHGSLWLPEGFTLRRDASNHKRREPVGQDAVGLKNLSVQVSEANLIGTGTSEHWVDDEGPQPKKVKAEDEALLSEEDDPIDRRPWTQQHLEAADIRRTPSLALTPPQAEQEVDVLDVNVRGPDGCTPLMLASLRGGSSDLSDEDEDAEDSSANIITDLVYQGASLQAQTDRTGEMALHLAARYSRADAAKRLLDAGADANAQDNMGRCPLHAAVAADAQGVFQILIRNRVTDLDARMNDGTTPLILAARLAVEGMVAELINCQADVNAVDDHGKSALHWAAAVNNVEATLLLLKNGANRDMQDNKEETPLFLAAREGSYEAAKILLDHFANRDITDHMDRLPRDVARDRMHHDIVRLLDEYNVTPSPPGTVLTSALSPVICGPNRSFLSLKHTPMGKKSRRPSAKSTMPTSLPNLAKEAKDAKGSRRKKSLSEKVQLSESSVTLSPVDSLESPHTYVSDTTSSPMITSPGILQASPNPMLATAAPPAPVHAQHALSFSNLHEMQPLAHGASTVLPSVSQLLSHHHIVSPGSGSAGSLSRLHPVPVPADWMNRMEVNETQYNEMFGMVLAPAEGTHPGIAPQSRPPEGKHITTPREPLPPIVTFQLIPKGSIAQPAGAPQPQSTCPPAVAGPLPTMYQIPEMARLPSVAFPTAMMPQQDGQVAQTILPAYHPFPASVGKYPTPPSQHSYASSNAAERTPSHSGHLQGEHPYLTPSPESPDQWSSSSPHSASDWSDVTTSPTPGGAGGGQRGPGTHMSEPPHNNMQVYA
Sequence of Pro-neuregulin-1, membrane-bound isoform (Homo sapiens) (Q02297 whole entry, looked up, the tested form may be a part, canonical isoform): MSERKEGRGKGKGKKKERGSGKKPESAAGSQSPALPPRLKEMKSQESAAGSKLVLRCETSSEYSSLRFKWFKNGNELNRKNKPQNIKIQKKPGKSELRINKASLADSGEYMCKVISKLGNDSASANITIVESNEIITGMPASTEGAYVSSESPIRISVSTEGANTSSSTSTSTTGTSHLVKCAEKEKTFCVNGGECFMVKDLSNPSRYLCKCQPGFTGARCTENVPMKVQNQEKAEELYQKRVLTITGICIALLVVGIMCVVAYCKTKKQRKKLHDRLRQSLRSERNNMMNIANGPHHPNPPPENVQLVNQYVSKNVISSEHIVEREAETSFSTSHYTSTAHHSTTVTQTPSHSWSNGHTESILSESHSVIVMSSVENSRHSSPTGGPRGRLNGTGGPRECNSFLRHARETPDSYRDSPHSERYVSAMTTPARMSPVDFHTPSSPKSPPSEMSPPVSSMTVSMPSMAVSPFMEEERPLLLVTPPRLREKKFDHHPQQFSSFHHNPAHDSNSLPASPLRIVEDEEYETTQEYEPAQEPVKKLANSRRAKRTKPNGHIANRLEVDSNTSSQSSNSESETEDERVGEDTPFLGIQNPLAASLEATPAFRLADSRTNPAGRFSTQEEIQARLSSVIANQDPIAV

Consider `[N-]=[N+]=NCc1ccccc1C[C@@]1(C(=O)NCC(O)CO)N=C(c2ccc(OCCCO)cc2)O[C@@H]1c1ccccc1N=[N+]=[N-]` (stereo not given in full), for which the composite z-score in [1] was 0.516; in [2], -0.133; in test [3], 0.0109; in [4], 0.451; in [5], 0.669; in test [6], 1.78. In addition, the values for the composite z-score in [7], in [9] and in test [10] were 1, 1.66 and 0.0139, respectively. In addition, the z-score in test [8] was -0.755 (inactive).

`CO[C@H]1O[C@H](CO)[C@@H](OC(=O)Nc2ccc(Br)cc2)[C@H](OC(=O)c2cc3ccccc3[nH]2)[C@H]1OC(=O)c1cc2ccccc2[nH]1`: the composite z-score in test [1] was -0.31; in [2], 1.05; in test [3], -0.11; in [4], 0.724; in test [5] it was 0.606; in [6], 0.844. For the same molecule, the composite z-score in [7] is 1.07; in [9] it was 0.237; in test [10], -0.0253. Besides, the z-score in [8] is -0.483 (inactive).

Turning to `CCN(CC)c1ccc(N2CC=CC34O[C@@H]5/C=C\CCC(C)OC(=O)C5[C@H]3C(=O)N(C(CO)C(C)C)[C@@H]4C2=O)cc1` (stereo not given in full), the composite z-score in test [1] was 0.165; in test [2], -0.892; in [3], -0.0316; in test [4], -0.551; in [5] it was -0.455; in test [6] it was 0.12. The results for the composite z-score in test [7], in test [9] and in test [10] were 1.49, -0.344 and 1.01, respectively. For the same molecule, the z-score in [8] was 0.225 (inactive).

On to `C=C(COC)/C(=C/C[C@@H](OC(C)=O)c1ccc(OCCO)cc1)c1cc(C(=O)OC)ccc1OC`, for which the composite z-score is -0.524 in [1]; 0.118 in [2]; -0.0316 in test [3]; 0.872 in [4]; 0.62 in test [5]; 0.67 in [6]. The values for the composite z-score in test [7], in [9] and in [10] were 0.705, 0.627 and 0.107, respectively. Also, the z-score in test [8] is 0.296 (inactive).

In the case of `O=C1O[C@@H](c2ccccc2)[C@@H](c2ccccc2)N2[C@@H](c3ccccc3OCCO)[C@]3(C(=O)Nc4ccc(C#CC5=CCCCC5)cc43)[C@@H](C(=O)Nc3nc4ccccc4s3)[C@H]12`, the composite z-score in test [1] was -0.177; in test [2] it was 0.106; in [3], -0.0267; in [4], 1.09; in test [5], 1.11; in test [6], 0.792. The composite z-score in [7] is 0.94; in test [9], 0.438; in [10], -0.0346. Moreover, in test [8], the z-score is 0.197 (inactive).

For the molecule `O=C1OCCC=C[C@H]2OC34C=CCN(CCN5CCOCC5)C(=O)[C@H]3N(CCCCCCO)C(=O)[C@@H]4C12` (stereo not given in full), the composite z-score in [1] is -0.174; in [2], -0.352; in test [3], -0.147; in test [4], 0.0933; in test [5] it was -0.849; in [6], -0.0296. The values for the composite z-score in [7], in test [9] and in test [10] were 0.988, -0.235 and -0.169, respectively. Moreover, the z-score in test [8] was -0.263 (inactive).

In the case of `COCCOC(=O)N1C(=O)[C@@]2(c3cc(C#CCCO)ccc31)[C@H](C(=O)N1CCc3cc(OC)c(OC)cc3C1)[C@H]1C(=O)O[C@H](c3ccccc3)[C@H](c3ccccc3)N1[C@@H]2c1ccc(O)cc1`, the composite z-score is -0.239 in test [1]; 0.761 in [2]; 0.0106 in test [3]; 0.393 in test [4]; 1.15 in test [5]; 1.46 in [6]. For the same molecule, the composite z-score in [7] was 1.32; in test [9] it was 0.239; in [10], -0.0645. Further, the z-score in test [8] was 0.897 (inactive).

In the case of `[N-]=[N+]=NCc1ccccc1[C@@H]1OC(c2ccc(OCCCO)cc2)=N[C@]1(Cc1ccccc1N=[N+]=[N-])C(=O)N1CCOCC1`, the composite z-score in [1] came to 0.36; in test [2], 0.485; in test [3], 0.321; in [4], 0.636; in test [5], 1.66; in [6], 1.77. For the same molecule, the composite z-score is 1.1 in test [7], 1.08 in test [9] and -0.0994 in test [10]. In test [8], the z-score was -0.825 (inactive).

With `CCOC(=O)C=Cc1cc([N+](=O)[O-])ccc1O`, the composite z-score in [1] was 0.36; in [2], -0.11; in [3], -0.159; in [4], -0.239; in test [5], -1; in [6] it was -0.306. The composite z-score in [7] was 0.358; in test [9], -0.31; in test [10] it was 0.0044. For the same molecule, the z-score in [8] is 2.07 (inactive).

As for `COCCOC(=O)N1C(=O)[C@@]2(c3ccccc31)[C@H](c1ccccc1OCCO)N1[C@H](c3ccccc3)[C@H](c3ccccc3)OC(=O)[C@H]1[C@@H]2C(=O)Nc1nc2ccccc2s1`, the composite z-score in test [1] is -0.223; in test [2], 1.03; in test [3], 0.0186; in test [4] it was 1.11; in [5], 1.02; in test [6] it was 0.961. Moreover, the composite z-score in test [7] stood at 1.21; in test [9] it was 0.215; in test [10] it was 0.0274. Besides, the z-score in [8] was -1.02 (inactive).

Take `CN(C)CCCNC(=O)[C@@]1(C)c2ccccc2C(=O)N(Cc2cc(F)cc(C(F)(F)F)c2)[C@H]1c1ccc(CO)cc1`: the composite z-score is -0.0117 in test [1]; -0.224 in test [2]; -0.144 in [3]; -0.681 in test [4]; -1.23 in test [5]; 1.05 in test [6]. Besides, the composite z-score in test [7] was -0.164; in test [9], -0.641; in [10], -0.132. Further, the z-score in [8] was -0.712 (inactive).

Take `O=C1OCC=C[C@H]2OC34C=CCN(CCN5CCOCC5)C(=O)[C@H]3N(CCCO)C(=O)[C@@H]4[C@@H]12` (stereo not given in full): the composite z-score in test [1] was -0.206; in [2], -0.426; in [3], -0.139; in test [4], -0.02; in [5] it was -0.146; in [6] it was -0.125. The figures for the composite z-score in [7], in test [9] and in [10] were 0.59, -0.382 and -0.0003, respectively. The z-score in [8] was 1.78 (inactive).

Source of the values: PubChem BioAssay.
